A selection: hits, their analogues and other compounds. The true share with any hit is near 1.9%.
EBNA-1 inh: blocks EBNA-1 binding to DNA; inhibition, % at 14.8 µM; EBNA-1 DNA binding, fluorescence polarization; 300,000 compounds, 0.34% hits; AID 1950; in the data active = inhibition above about 28%
p47phox inh: blocks human p47phox regulatory protein of NADPH oxidases | p47phox/p22phox peptide binding, fluorescence polarization, 2 h | AID 1274 | 220,000 compounds, 0.53% hits | inhibition, % at 24.7 µM;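 active = inhibition above about 30%, limit read from the data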;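 note: 0% = p47phox with labelled peptide and 100% = labelled peptide alone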
Rev-erbA mod: Rev-erb alpha (human) modulation | P20393 | Rev-erbα–FITC-DNA binding, fluorescence polarization, 90 min | activity, % at 10 µM | 370,000 compounds, 0.79% hits | AID 1259318;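 active = activity above about 14%, limit read from the data; passing the limit was not always enough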;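 note: 0% = DMSO wells with 35 nM protein and 100% = DMSO wells with 750 nM protein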
aDG glyco up: alpha-DG glycosylation activation; Pro5-aDG cells, alpha-DG glycosylation AlphaScreen (IIH6); 0% Pro5, 100% B10-LARGE cell signal; activation, % at 10 µM; 360,000 compounds, 0.22% hits;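 active = activation of at least 8% versus controls, or a plate z-score of at least 8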;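 note: Pro5 are CHO cells carrying HIG-tagged alpha-DG that lacks glycosylation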
ZTA DNA inh: ZTA (EBV) inhibition in EBNA-1 counter-screen | ZTA-DNA binding, fluorescence polarization | inhibition, % at 11 µM | 320,000 compounds, 0.15% hits; in the data active = inhibition above about 33%
Target sequence (P03206 whole entry, looked up): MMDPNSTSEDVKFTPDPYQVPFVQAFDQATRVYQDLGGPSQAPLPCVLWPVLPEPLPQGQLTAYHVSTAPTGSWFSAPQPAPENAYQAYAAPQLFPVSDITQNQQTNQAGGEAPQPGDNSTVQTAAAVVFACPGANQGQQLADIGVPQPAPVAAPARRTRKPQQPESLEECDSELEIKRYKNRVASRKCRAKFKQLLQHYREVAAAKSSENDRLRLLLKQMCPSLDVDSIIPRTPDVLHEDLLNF
PG9 Ab binder: small molecules binding HIV-1 gp120 antibody PG9; 360,000 compounds, 0.43% hits; inhibition, % at 6.7 µM; AID 624416; TR-FRET gp120-PG9 antibody binding; in the data active = inhibition above about 8.5%
Rev-erbA confirm: confirmation of modulators of human Rev-erb alpha DNA binding; shares compounds with Rev-erbA mod; Rev-erb alpha FITC-DNA binding, fluorescence polarization, 90 min; activation, % at 25 µM; 3,000 compounds, 61% hits; AID 1259319;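 active = activation at or above a set limit, or at least 3 SD above the negative control mean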;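 note: 0% = 35 nM protein with DMSO and 100% = 750 nM protein high control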
RORg DNA counter: RORgamma DNA-binding activity, dose-response counter-screen. shares compounds with Rev-erbA mod. purified RORgamma protein-FITC-DNA binding, fluorescence polarization. IC50, µM. 910 compounds, 8% hits. AID 1259320;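 active = Compounds whose fitted half-maximal concentration for disrupting protein-DNA binding is below 10 micromolar; the record names Rev-erb in its text, so the target is in doubt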
* marks the source's active call; other numbers are inactive results; nt = not tested or not shown.

SMILES | EBNA-1 inh | p47phox inh | Rev-erbA mod | aDG glyco up | ZTA DNA inh | PG9 Ab binder | Rev-erbA confirm | others
COC(=O)c1cccc(N2C(=O)C[C@](Sc3ccc(OC)cc3)(C(=O)N3CCOCC3)[C@H]2c2ccc(OC)cc2)c1 | nt | nt | 6 | nt | nt | nt | nt
COc1cc2ccccc2cc1C(=O)Nc1ccc(Br)cn1 | nt | nt | 36* | 0 | nt | 0 | 28*
O=C(Nc1ccc2oc(-c3ccccc3F)nc2c1)c1ccc2c(c1)OCCO2 | -5 | -15 | 15* | 0 | -2 | -1 | 12
N#Cc1c(NC(=O)CSc2nc3c(c(C(F)(F)F)n2)CCc2ccccc2-3)sc2c1CCCC2 | 1 | -29 | 40* | 0 | 15 | 1 | 23*
O=C1CCn2c1c(O)c1ccccc1c2=O | nt | nt | -9 | 0 | nt | 0 | nt
CCOC(=O)[C@]12CCCC=C1N(CCCOC)C(=O)[C@@H]2CC(=O)NCc1cccc(C(F)(F)F)c1 | nt | nt | -7 | nt | nt | nt | nt
CC(=O)N(C(C)=O)N1C(=O)c2cccc3c(N4CCOCC4)ccc(c23)C1=O | 15 | -47 | 17* | 0 | -9 | -6 | 18
COC(=O)Cn1c(=NC(=O)c2cc(-c3cccs3)nc3ccccc23)sc2cc(S(N)(=O)=O)ccc21 | 16 | -64 | 3 | 0 | -9 | -2 | nt
N#Cc1cc2cc3c(cc2nc1SCC(=O)OC1CCCCC1)OCO3 | 3 | -15 | 79* | 1 | 16 | 1 | 38*
Cc1ccccc1CN1CCCCC(NC(=O)Cc2cccs2)C1=O (stereo not given) | nt | nt | 5 | nt | nt | nt | nt
O=C(c1ccncc1)N1CC[C@H]2[C@H](CCCN2Cc2cc(F)cc(F)c2)C1 | nt | nt | -2 | nt | nt | nt | nt
COc1ccc(N2CCN(C(=O)CCCCCn3c(=S)[nH]c4cc5c(cc4c3=O)OCO5)CC2)cc1 | -1 | nt | nt | 0 | 6 | nt | nt
N#C/C(=N\Nc1ccc([N+](=O)[O-])cc1)C(N)=S | -3 | -81 | 35* | 0 | 5 | -6 | 29*
CCCNC(=O)c1cc(-c2ccccc2)c(N2CCCCC2)s1 | 7 | nt | 93* | 0 | 17 | 3 | 27*
COc1ccccc1-c1cc2nc(NCCc3ccc(S(N)(=O)=O)cc3)ccn2n1 | nt | nt | -2 | 0 | nt | -3 | nt
CCOC(=O)c1c(NC(=O)CSc2nc3ccccc3s2)sc(C(C)=O)c1C | 0 | -27 | 25* | 2 | 2 | -1 | 43* | RORg DNA counter=>40
CCCCc1cccc2[nH]cc(C)c12 | nt | nt | 2 | nt | nt | nt | nt
CS(=O)(=O)OC12CCCN(C1)/C(=C/c1ccc(Cl)cc1)C2 (stereo not given) | nt | nt | -3 | nt | nt | nt | nt
COCCn1c(=NC(C)=O)sc2cc([N+](=O)[O-])ccc21 | -9 | 13 | 4 | 0 | -6 | 0 | nt
COc1ccc(-n2nc(C(=O)NCC(=O)N3CCN(c4ccccc4F)CC3)c3ccccc3c2=O)cc1 | 10 | nt | 25* | 0 | 10 | 5 | -8
Cc1ccc(S(=O)(=O)c2nc(Nc3ccccc3N3CCOCC3)sc2Cl)cc1 | 6 | -6 | 0 | 0 | 10 | -1 | nt
CC(C)CCNc1nnnc2c1sc1nc(N3CCOCC3)c3c(c12)CC(C)(C)SC3 | 5 | -4 | 21* | 0 | 1 | -1 | 5

Screening results: PubChem, several laboratories
